# From PubChem BioAssay (EPA / NIEHS)
# Activity calls are given as the source filed them. How the source made its calls: active means hit-call score of the fitted dose curve at least 0.9, where 1 is the maximum; inactive means score below 0.9.
# Key:
# [1] = read-out: Matrix Metallopeptidase 1 (MMP1), MMP1 (gene 4312); assay: BSK_hDFCGF_MMP1: BioMAP Diversity Plus: hDFCGF Assay for Matrix Metallopeptidase 1 (MMP1) Biomarker Activity (AID 2283064); details: primary human foreskin fibroblasts; actives raise or lower the signal
# In short: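 ELISA read-out of MMP1 from human foreskin fibroblasts (primary skin cells), 24 h post-dose. Gain or loss of signal was fitted bidirectionally versus DMSO negative control; cytotoxicity was checked by SRB in parallel cultures.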
# [2] = read-out: Vascular cell adhesion molecule 1 (VCAM1), VCAM1 (gene 7412); assay: BSK_hDFCGF_VCAM1: BioMAP Diversity Plus: hDFCGF Assay for Vascular cell adhesion molecule 1 (VCAM1) Biomarker Activity (AID 2283065); details: primary human foreskin fibroblasts; actives raise or lower the signal;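 on AC50: VCAM-1 protein level quantified by ELISA after 24 h chemical exposure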
# In short: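 Human foreskin fibroblast primary cells dosed with chemical, VCAM-1 measured by ELISA at 24 h. Bidirectional curve fitting relative to DMSO as negative control/baseline.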
# [3] = read-out: Interferon-gamma inducible Protein 10 (IP10), CXCL10 (gene 3627); assay: BSK_KF3CT_IP10: BioMAP Diversity Plus: KF3CT Assay for Interferon-gamma inducible Protein 10 (IP10) Biomarker Activity (AID 2283068); details: primary human keratinocytes with fibroblasts; actives raise or lower the signal
# In short: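 Signal is secreted/surface IP-10 by ELISA in a human primary skin co-culture of keratinocytes and foreskin fibroblasts, taken 24 h post-dosing; DMSO served as negative control.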
# [4] = read-out: Interleukin-1 alpha (IL1a), IL1A (gene 3552); assay: BSK_KF3CT_IL1a: BioMAP Diversity Plus: KF3CT Assay for Interleukin-1 alpha (IL1a) Biomarker Activity (AID 2283070); details: primary human keratinocytes with fibroblasts; actives raise or lower the signal
# In short: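 Primary skin co-culture (keratinocytes, foreskin fibroblasts), 24 h exposure; ELISA for IL-1a; bidirectional curve fit vs DMSO.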
# [5] = read-out: TIMP metallopeptidase inhibitor 2 (TIMP2), TIMP2 (gene 7077); assay: BSK_KF3CT_TIMP2: BioMAP Diversity Plus: KF3CT Assay for TIMP metallopeptidase inhibitor 2 (TIMP2) Biomarker Activity (AID 2283071); details: primary human keratinocytes with fibroblasts; actives raise or lower the signal
# In short: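 TIMP-2 measured by ELISA at 24 h in human keratinocyte/fibroblast primary co-cultures exposed to chemicals. Both increases and decreases were fitted against DMSO. Parallel cultures were stained with SRB for total protein as an overt-cytotoxicity check.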
# [6] = read-out: Transforming growth factor beta 1 (TGFb1), TGFB1 (gene 7040); assay: BSK_KF3CT_TGFb1: BioMAP Diversity Plus: KF3CT Assay for Transforming growth factor beta 1 (TGFb1) Biomarker Activity (AID 2283072); details: primary human keratinocytes with fibroblasts; actives raise or lower the signal
# In short: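 ELISA quantifies TGF-b1 at 24 h post-dose in a primary human skin co-culture of keratinocytes and fibroblasts, with gain or loss judged against DMSO. Parallel SRB total-protein staining flags overt cytotoxicity.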
# [7] = read-out: C-C motif chemokine 2 (Homo sapiens) (UniProt P13500); assay: BSK_KF3CT_MCP1: BioMAP Diversity Plus: KF3CT Assay for Monocyte Chemoattractant Protein 1 (MCP1/CCL2) Biomarker Activity (AID 2283073); details: primary human keratinocytes with fibroblasts; actives raise or lower the signal
# In short: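 Human keratinocyte–foreskin fibroblast co-culture; MCP-1 measured by ELISA 24 h after dosing. Bidirectional fit vs DMSO; cytotoxicity tracked by SRB total protein in parallel cultures.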
# [8] = read-out: Matrix Metallopeptidase 9 (MMP9), MMP9 (gene 4318); assay: BSK_KF3CT_MMP9: BioMAP Diversity Plus: KF3CT Assay for Matrix Metallopeptidase 9 (MMP9) Biomarker Activity (AID 2283074); details: primary human keratinocytes with fibroblasts; actives raise or lower the signal;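 on AC50: MMP9 protein level quantified by ELISA in the co-culture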
# In short: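 ELISA read-out of MMP-9 at 24 h post-dosing in a co-culture of human skin keratinocytes and foreskin fibroblasts. Gain or loss of signal was fitted in both directions against DMSO.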
# [9] = read-out: urokinase plasminogen activator (uPA), PLAU (gene 5328); assay: BSK_KF3CT_uPA: BioMAP Diversity Plus: KF3CT Assay for urokinase plasminogen activator (uPA) Biomarker Activity (AID 2283075); details: primary human keratinocytes with fibroblasts; actives raise or lower the signal
# In short: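 Skin co-culture (keratinocytes + foreskin fibroblasts), human primary; 24 h post-dose; uPA by ELISA; gain/loss fit vs DMSO baseline.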
# CD40, CD40 (gene 958) = assay: BSK_LPS_CD40: BioMAP Diversity Plus: LPS Assay for CD40 Biomarker Activity (AID 2283076); details: primary human HUVEC with PBMC; actives raise or lower the signal
# In short: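 HUVEC plus PBMC co-culture stimulated with LPS; CD40 quantified by ELISA 24 h after compound dosing. Fitting was bidirectional relative to DMSO. SRB staining of parallel cultures flagged overt cytotoxicity.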
# [10] = read-out: E-selectin (Homo sapiens) (UniProt P16581); assay: BSK_LPS_Eselectin: BioMAP Diversity Plus: LPS Assay for Eselectin Biomarker Activity (AID 2283077); details: primary human HUVEC with PBMC; actives raise or lower the signal
# In short: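 Human umbilical vein endothelial cells co-cultured with PBMC under LPS stimulation; cell-surface E-selectin measured by ELISA 24 h after dosing. Change in either direction versus DMSO, with SRB total-protein staining in parallel cultures for cytotoxicity.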
# [11] = read-out: Interleukin-8 (IL8), CXCL8 (gene 3576); assay: BSK_LPS_IL8: BioMAP Diversity Plus: LPS Assay for Interleukin-8 (IL8) Biomarker Activity (AID 2283078); details: primary human HUVEC with PBMC; actives raise or lower the signal
# In short: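 Human umbilical vein endothelial cells co-cultured with PBMC, LPS-stimulated, exposed to compound for 24 h. IL-8 quantified by ELISA; fitted in both directions against DMSO, with SRB total-protein staining of parallel cultures for cytotoxicity.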
# [12] = BSK_LPS_SRB: Viability Assessment in the BioMAP Diversity Plus: LPS Assay (AID 2283079); details: primary human HUVEC with PBMC;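 further: total protein by sulforhodamine B absorbance as a cytotoxicity measure; measured one day after compound addition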
# In short: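 Co-culture of human umbilical vein endothelial cells and PBMC, read 24 h after dosing. Total protein by 0.1% SRB staining after 10% TCA fixation, absorbance at 560 nm; bidirectional fit against DMSO.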
# [13] = read-out: Interleukin-1 alpha (IL1a), IL1A (gene 3552); assay: BSK_LPS_IL1a: BioMAP Diversity Plus: LPS Assay for Interleukin-1 alpha (IL1a) Biomarker Activity (AID 2283080); details: primary human HUVEC with PBMC; actives raise or lower the signal
# In short: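 Human umbilical vein endothelial cells co-cultured with PBMC and stimulated with LPS; IL-1a measured by ELISA 24 h after dosing. Bidirectional fitting against DMSO; cytotoxicity checked by SRB staining in parallel cultures.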
# [14] = read-out: Monocyte Chemoattractant Protein-1 (MCP1), CCL2 (gene 6347); assay: BSK_LPS_MCP1: BioMAP Diversity Plus: LPS Assay for Monocyte Chemoattractant Protein-1 (MCP1) Biomarker Activity (AID 2283081); details: primary human HUVEC with PBMC; actives raise or lower the signal;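 on AC50: secreted MCP-1 protein quantified by ELISA in culture supernatant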
# In short: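 Human umbilical vein endothelial cells co-cultured with PBMC, LPS-stimulated; secreted MCP-1 measured by ELISA 24 h after compound addition. Bidirectional curve fitting against DMSO baseline; SRB total-protein staining in parallel cultures for cytotoxicity.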
# [15] = BSK_LPS_PGE2: BioMAP Diversity Plus: LPS Assay for Prostaglandin E2 (PGE2) Biomarker Activity (AID 2283082); details: primary human HUVEC with PBMC; actives raise or lower the signal;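 on AC50: secreted prostaglandin E2 measured by ELISA in LPS-stimulated co-culture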
# In short: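 PGE2 release measured by ELISA in an LPS-activated co-culture of human umbilical vein endothelial cells and peripheral blood mononuclear cells, read at 24 h post-dosing. DMSO served as baseline for bidirectional curve fitting.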
# [16] = read-out: Macrophage colony-stimulating factor (MCSF), CSF1 (gene 1435); assay: BSK_LPS_MCSF: BioMAP Diversity Plus: LPS Assay for Macrophage colony-stimulating factor (MCSF) Biomarker Activity (AID 2283083); details: primary human HUVEC with PBMC; actives raise or lower the signal
# In short: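 HUVEC–PBMC co-culture, M-CSF measured by ELISA 24 h after chemical dosing. Fitted in both directions relative to DMSO as negative control; overt cytotoxicity assessed by SRB total-protein staining in parallel cultures.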
# [17] = read-out: Intercellular Adhesion Molecule 1 (ICAM1), ICAM1 (gene 3383); assay: BSK_KF3CT_ICAM1: BioMAP Diversity Plus: KF3CT Assay for Intercellular Adhesion Molecule 1 (ICAM1) Biomarker Activity (AID 2283067); details: primary human keratinocytes with fibroblasts; actives raise or lower the signal
# In short: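 Human keratinocyte–foreskin fibroblast co-culture was treated for 24 h. Cell-surface ICAM-1 was quantified by ELISA, fitted bidirectionally relative to DMSO. Cytotoxicity was checked in parallel cultures by SRB total-protein staining.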
# [18] = read-out: Plasminogen activator inhibitor-1 (PAI1), SERPINE1 (gene 5054); assay: BSK_hDFCGF_PAI1: BioMAP Diversity Plus: hDFCGF Assay for Plasminogen activator inhibitor-1 (PAI1) Biomarker Activity (AID 2283066); details: primary human foreskin fibroblasts; actives raise or lower the signal
# In short: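 PAI-1 levels in human dermal foreskin fibroblasts were quantified by ELISA 24 h after dosing, with gain or loss analysed against DMSO. Overt cytotoxicity was checked by sulforhodamine B total-protein staining in parallel cultures.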
# [19] = BSK_KF3CT_SRB: Viability Assessment in the BioMAP Diversity Plus: KF3CT Assay (AID 2283069); details: primary human keratinocytes with fibroblasts
# In short: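 SRB read-out at 560 nm (0.1% stain, TCA-fixed cells) gauges overt cytotoxicity in a human skin keratinocyte–fibroblast co-culture 24 h post-dosing. Signal change was fitted bidirectionally relative to DMSO control.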
# Chain of E-selectin (Homo sapiens) (P16581 whole entry, looked up): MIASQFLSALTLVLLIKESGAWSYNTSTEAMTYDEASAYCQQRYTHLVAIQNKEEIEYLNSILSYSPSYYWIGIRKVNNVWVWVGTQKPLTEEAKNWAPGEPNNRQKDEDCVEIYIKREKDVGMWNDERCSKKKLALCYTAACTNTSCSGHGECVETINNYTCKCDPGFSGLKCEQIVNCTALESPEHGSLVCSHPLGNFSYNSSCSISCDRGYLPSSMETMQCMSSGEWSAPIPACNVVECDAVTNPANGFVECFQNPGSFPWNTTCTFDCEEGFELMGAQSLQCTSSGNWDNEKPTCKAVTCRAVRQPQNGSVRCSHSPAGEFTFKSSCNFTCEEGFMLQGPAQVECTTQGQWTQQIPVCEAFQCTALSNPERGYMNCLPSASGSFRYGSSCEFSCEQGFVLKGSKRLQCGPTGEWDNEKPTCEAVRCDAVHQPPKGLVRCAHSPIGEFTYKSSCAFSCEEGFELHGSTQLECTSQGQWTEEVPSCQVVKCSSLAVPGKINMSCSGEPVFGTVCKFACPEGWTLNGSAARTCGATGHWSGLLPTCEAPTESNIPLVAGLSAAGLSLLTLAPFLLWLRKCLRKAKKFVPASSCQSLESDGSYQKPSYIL
compound,measurement,setting,value
O=c1ssc(Cl)c1Cl,AC50,[1],4.13 µM (active)
same,AC50,[2],4 µM (active)
same,AC50,[3],7.06 µM (active)
same,AC50,[4],3.02 µM (active)
same,AC50,[5],2.71 µM (active)
same,AC50,[6],20 µM (active)
same,AC50,[7],2.98 µM (active)
same,AC50,[8],5.92 µM (active)
same,AC50,[9],5.59 µM (active)
same,AC50,"CD40, CD40 (gene 958)",3.38 µM (active)
same,AC50,[10],6.46 µM (active)
same,AC50,[11],7.38 µM (active)
same,AC50,[12],5.34 µM (active)
same,AC50,[13],4.19 µM (active)
same,AC50,[14],6.46 µM (active)
same,AC50,[15],2.22 µM (active)
same,AC50,[16],4.28 µM (active)
O=P1(N(CCCl)CCCl)NCCCO1 (centres undefined),outcome,[1],inactive
same,outcome,[2],inactive
same,outcome,[17],inactive
same,outcome,[3],inactive
same,outcome,[4],inactive
same,outcome,[5],inactive
same,outcome,[6],inactive
same,outcome,[7],inactive
same,outcome,[8],inactive
same,outcome,[9],inactive
same,outcome,"CD40, CD40 (gene 958)",inactive
same,outcome,[10],inactive
same,outcome,[11],inactive
same,outcome,[12],inactive
same,outcome,[13],inactive
same,outcome,[14],inactive
same,outcome,[15],inactive
same,outcome,[16],inactive
CC(C)(C)c1ccccc1OP(=O)(Oc1ccccc1)Oc1ccccc1,outcome,[1],inactive
same,outcome,[18],inactive
same,outcome,[17],inactive
same,outcome,[3],inactive
same,outcome,[19],inactive
same,AC50,[4],20 µM (active)
same,AC50,[5],20 µM (active)
same,outcome,[6],inactive
same,outcome,[7],inactive
same,AC50,[8],8.49 µM (active)
same,outcome,[9],inactive
same,AC50,"CD40, CD40 (gene 958)",25.3 µM (active)
same,AC50,[10],20 µM (active)
same,AC50,[11],20 µM (active)
same,AC50,[12],20 µM (active)
same,AC50,[13],27.3 µM (active)
same,AC50,[14],20 µM (active)
same,outcome,[15],inactive
same,AC50,[16],20 µM (active)
